Our source for the binding signal values is PMC7862700, “An all-to-all approach to the identification of sequence-specific readers for epigenetic DNA modifications on cytosine”.

Holding throughout (assay): DAPPL (digital affinity profiling via proximity ligation, sequencing); 10 mM Tris-HCl pH 7.5, 50 mM NaCl, 1 mM DTT, 4% glycerol, room temperature, 30 min; GST-TFs on glutathione beads, 16-mer random dsDNA library, 0.1% formaldehyde crosslink after washing; high values mean tight binding
For one experiment, the target named is T1, FLI1 (Homo sapiens, UniProt Q01543 1-452).
T1 sequence: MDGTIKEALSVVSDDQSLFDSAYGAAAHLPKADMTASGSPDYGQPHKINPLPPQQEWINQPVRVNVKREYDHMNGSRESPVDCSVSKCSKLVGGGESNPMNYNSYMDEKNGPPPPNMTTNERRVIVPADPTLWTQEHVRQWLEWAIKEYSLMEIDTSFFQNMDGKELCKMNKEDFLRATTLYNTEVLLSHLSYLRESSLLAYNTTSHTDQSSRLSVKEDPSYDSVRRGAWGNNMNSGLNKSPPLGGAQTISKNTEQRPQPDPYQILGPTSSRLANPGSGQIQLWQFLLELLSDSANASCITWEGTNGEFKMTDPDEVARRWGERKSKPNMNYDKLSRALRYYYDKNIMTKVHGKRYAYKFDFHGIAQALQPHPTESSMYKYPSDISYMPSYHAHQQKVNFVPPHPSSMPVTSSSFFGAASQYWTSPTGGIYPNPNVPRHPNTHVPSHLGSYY
The following applies: protein: recombinant; tags: N-terminal GST; dsDNA, one strand shown. The procedure, abridged:
(§1)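 Binding signal is given per hexamer as its read frequency for a factor divided by its frequency in the tag-only sample. GST-fused human transcription factors were expressed in yeast, captured on glutathione beads, barcoded with DNA and pooled with that sample, then incubated with 200 nmole of a 16-mer random double-stranded DNA library in Tris/NaCl/DTT/glycerol buffer for 30 min at room temperature. The pools were then washed, crosslinked, proximity-ligated, amplified by PCR and sequenced on an Illumina NextSeq500.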

The target of a further experiment is T2, ELK1 (Homo sapiens, UniProt P19419 1-428).
T2 sequence: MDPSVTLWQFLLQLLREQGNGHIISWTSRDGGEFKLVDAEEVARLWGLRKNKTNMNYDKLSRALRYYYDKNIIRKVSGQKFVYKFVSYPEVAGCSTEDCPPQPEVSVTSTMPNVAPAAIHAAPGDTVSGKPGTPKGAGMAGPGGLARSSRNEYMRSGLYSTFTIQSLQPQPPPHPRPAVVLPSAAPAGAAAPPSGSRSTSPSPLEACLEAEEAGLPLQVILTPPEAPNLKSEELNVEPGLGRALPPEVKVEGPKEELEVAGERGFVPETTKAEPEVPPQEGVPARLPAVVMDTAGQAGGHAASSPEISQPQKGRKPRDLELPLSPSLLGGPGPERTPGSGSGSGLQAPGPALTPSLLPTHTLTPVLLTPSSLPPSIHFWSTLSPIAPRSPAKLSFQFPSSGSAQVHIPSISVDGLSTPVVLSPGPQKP
To be noted: protein: recombinant; tags: N-terminal GST; dsDNA, one strand shown. The procedure, abridged:
as §1

Another experiment has as its target T3, GABPA (Homo sapiens, UniProt Q06546 1-454).
T3 sequence: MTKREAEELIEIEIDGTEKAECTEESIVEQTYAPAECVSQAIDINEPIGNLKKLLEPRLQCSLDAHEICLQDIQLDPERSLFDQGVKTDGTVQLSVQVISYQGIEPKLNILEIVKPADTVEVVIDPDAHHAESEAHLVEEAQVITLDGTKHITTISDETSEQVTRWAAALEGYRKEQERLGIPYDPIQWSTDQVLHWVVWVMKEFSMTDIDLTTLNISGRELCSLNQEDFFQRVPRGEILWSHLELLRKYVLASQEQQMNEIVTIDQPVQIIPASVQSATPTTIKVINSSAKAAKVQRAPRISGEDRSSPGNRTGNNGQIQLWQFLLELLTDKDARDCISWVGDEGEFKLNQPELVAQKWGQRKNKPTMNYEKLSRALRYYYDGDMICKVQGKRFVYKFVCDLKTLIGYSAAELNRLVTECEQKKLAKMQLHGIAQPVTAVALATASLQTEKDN
The following applies: protein: recombinant; tags: N-terminal GST; dsDNA, one strand shown. The essentials:
as §1

For another experiment, the target named is T4, ERG (Homo sapiens, UniProt P11308 1-479).
T4 sequence: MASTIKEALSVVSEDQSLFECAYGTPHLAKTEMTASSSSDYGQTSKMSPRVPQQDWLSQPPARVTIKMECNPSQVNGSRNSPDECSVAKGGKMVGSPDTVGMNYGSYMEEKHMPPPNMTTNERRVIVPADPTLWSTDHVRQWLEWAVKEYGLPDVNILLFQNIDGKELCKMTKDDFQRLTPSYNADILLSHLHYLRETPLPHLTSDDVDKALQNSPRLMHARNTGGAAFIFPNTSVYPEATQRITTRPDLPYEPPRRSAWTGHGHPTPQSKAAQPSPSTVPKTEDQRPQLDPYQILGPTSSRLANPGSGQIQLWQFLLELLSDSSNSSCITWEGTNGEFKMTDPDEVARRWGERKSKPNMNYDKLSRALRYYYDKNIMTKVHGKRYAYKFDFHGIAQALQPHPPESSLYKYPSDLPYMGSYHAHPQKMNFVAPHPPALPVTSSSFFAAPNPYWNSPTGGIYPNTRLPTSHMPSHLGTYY
The following applies: protein: recombinant; tags: N-terminal GST; dsDNA, one strand shown. The procedure, abridged: as §1

For the next experiment, the target named is ELF1 (Homo sapiens, UniProt P32519 1-619). The following applies: protein: recombinant; tags: N-terminal GST; dsDNA, one strand shown. The procedure, abridged: as §1
A further experiment concerns the target T5, EHF (Homo sapiens, UniProt Q9NZC4 1-300).
T5 sequence: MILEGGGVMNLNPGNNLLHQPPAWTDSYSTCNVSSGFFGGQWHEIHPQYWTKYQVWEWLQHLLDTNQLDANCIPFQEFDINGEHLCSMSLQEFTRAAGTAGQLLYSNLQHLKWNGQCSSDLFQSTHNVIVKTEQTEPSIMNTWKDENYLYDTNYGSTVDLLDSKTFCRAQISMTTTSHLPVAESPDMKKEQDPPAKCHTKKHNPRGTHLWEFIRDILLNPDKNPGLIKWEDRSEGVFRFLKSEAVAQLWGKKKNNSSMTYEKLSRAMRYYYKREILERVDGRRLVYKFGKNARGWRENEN
To be noted: protein: recombinant; tags: N-terminal GST; dsDNA, one strand shown. The procedure, abridged: as §1

The target in the next experiment is SPI1 (Homo sapiens, UniProt P17947 1-270). The following applies: protein: recombinant; tags: N-terminal GST; dsDNA, one strand shown. The procedure, abridged:
as §1

The next experiment has as its target SPIB (Homo sapiens, UniProt Q01892 1-262). The following applies: protein: recombinant; tags: N-terminal GST; dsDNA, one strand shown. The essentials:
as §1

A further experiment concerns the target T6, ELK3 (Homo sapiens, UniProt P41970 1-407).
T6 sequence: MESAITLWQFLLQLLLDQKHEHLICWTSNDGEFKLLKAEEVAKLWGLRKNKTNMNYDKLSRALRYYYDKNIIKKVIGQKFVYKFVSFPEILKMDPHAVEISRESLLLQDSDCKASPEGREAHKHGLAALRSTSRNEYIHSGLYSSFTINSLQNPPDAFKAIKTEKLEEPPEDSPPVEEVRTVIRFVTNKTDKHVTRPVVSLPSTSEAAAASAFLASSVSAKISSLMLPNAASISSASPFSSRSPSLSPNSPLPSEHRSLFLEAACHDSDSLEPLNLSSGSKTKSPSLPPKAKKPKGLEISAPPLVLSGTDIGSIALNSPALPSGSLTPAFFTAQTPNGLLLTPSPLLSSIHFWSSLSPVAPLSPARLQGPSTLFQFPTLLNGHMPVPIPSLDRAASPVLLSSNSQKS
The following applies: protein: recombinant; tags: N-terminal GST; dsDNA, one strand shown. The essentials:
as §1

The next experiment addresses T7, FEV (Homo sapiens, UniProt Q99581 1-238).
T7 sequence: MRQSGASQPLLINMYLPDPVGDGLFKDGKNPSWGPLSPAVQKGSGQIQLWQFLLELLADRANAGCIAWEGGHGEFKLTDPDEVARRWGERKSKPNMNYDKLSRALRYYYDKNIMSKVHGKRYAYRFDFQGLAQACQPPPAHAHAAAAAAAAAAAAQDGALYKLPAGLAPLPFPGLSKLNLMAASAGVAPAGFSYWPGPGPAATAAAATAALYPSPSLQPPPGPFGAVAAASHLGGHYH
The following applies: protein: recombinant; tags: N-terminal GST; dsDNA, one strand shown. The procedure, abridged: as §1

In another experiment the target is ETV5 (Homo sapiens, UniProt P41161 1-510). The following applies: protein: recombinant; tags: N-terminal GST; dsDNA, one strand shown. The procedure, abridged: as §1
In a further experiment the target is HSF1 (Homo sapiens, UniProt Q00613 1-529). To be noted: protein: recombinant; tags: N-terminal GST; chain copies: 3; dsDNA, one strand shown. The procedure, abridged: as §1
For a further experiment, the target named is T8, SPIC (Homo sapiens, UniProt Q8N5J4 1-248).
T8 sequence: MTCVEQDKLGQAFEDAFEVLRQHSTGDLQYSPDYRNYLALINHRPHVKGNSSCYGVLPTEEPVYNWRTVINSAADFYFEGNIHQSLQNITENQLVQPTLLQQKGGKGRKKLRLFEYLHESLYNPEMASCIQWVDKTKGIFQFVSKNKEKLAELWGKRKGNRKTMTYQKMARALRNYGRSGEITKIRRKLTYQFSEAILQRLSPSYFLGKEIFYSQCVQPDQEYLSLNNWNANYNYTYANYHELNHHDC
To be noted: protein: recombinant; tags: N-terminal GST; dsDNA, one strand shown. The essentials:
as §1

The target of another experiment is ELF4 (Homo sapiens, UniProt Q99607 1-663). The following applies: protein: recombinant; tags: N-terminal GST; dsDNA, one strand shown. The essentials:
as §1

In a further experiment the target is T9, ELK4 (Homo sapiens, UniProt P28324-2 1-405).
T9 sequence: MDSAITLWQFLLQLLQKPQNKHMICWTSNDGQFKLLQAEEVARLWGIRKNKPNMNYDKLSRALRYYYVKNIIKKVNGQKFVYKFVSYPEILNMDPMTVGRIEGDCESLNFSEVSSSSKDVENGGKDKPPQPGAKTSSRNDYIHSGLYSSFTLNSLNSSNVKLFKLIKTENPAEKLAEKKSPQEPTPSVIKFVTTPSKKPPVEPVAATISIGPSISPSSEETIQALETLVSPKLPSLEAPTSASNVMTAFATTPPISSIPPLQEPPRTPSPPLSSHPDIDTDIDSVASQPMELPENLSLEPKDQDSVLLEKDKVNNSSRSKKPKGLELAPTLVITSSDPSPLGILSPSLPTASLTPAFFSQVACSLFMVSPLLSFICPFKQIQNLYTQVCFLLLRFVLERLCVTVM
The following applies: protein: recombinant; tags: N-terminal GST; dsDNA, one strand shown. The procedure, abridged: as §1

Another experiment concerns the target T10, ETV2 (Homo sapiens, UniProt O00321 1-342).
T10 sequence: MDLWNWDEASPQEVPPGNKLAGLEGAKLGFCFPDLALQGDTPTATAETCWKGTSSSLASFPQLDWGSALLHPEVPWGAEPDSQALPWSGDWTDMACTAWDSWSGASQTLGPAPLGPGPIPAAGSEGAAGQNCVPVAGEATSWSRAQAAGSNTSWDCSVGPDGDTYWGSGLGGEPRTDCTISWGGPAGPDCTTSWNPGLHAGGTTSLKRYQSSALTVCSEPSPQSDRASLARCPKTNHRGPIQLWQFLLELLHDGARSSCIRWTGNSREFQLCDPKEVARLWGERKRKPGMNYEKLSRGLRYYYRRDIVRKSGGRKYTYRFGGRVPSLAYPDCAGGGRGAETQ
The following applies: protein: recombinant; tags: N-terminal GST; dsDNA, one strand shown. The procedure, abridged: as §1

In the next experiment the target is T11, ELF3 (Homo sapiens, UniProt P78545 1-371).
T11 sequence: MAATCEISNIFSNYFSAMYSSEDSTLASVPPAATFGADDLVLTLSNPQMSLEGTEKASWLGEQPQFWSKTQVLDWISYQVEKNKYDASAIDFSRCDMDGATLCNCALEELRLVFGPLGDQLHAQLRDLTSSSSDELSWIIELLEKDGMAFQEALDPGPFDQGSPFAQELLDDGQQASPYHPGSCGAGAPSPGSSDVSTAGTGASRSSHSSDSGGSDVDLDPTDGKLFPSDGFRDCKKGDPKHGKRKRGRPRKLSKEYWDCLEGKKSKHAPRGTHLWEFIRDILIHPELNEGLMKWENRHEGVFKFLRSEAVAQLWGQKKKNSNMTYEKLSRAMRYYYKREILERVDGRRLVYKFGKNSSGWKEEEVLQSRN
To be noted: protein: recombinant; tags: N-terminal GST; dsDNA, one strand shown. The essentials: as §1

For the next experiment, the target named is CRX (Homo sapiens, UniProt O43186 1-299). The following applies: protein: recombinant; tags: N-terminal GST; dsDNA, one strand shown. The essentials: as §1
The target in the next experiment is ETV1 (Homo sapiens, UniProt P50549 1-477). The following applies: protein: recombinant; tags: N-terminal GST; dsDNA, one strand shown. The essentials:
as §1

ETV5, sequence (P41161 whole entry): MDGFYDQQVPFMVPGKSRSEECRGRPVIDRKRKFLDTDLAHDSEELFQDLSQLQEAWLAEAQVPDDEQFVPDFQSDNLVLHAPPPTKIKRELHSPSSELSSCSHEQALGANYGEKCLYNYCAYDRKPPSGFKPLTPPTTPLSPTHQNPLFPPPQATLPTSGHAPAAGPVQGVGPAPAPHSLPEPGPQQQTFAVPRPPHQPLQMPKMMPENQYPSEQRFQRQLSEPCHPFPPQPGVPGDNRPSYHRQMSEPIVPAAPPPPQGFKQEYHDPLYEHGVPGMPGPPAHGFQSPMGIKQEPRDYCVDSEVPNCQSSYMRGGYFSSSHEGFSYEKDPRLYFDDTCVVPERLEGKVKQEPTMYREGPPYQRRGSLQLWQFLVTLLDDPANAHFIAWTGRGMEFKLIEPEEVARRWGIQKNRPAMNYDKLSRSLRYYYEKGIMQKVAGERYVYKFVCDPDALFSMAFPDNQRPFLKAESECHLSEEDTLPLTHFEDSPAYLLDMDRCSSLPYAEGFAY
HSF1, sequence (Q00613 whole entry): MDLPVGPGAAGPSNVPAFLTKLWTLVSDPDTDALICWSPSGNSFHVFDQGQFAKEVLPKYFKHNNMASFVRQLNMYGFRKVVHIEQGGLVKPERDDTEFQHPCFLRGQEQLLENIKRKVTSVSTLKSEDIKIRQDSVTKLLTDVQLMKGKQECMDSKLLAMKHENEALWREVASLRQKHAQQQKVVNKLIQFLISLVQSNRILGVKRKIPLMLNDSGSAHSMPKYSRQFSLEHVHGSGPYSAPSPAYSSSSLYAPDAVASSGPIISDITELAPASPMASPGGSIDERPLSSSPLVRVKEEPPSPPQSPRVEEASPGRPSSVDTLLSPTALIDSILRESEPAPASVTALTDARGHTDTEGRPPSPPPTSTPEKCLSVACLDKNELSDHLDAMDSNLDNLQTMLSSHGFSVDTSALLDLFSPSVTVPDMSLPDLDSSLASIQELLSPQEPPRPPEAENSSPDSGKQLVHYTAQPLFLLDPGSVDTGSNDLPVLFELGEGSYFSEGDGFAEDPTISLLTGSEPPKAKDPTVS
CRX, sequence (O43186 whole entry): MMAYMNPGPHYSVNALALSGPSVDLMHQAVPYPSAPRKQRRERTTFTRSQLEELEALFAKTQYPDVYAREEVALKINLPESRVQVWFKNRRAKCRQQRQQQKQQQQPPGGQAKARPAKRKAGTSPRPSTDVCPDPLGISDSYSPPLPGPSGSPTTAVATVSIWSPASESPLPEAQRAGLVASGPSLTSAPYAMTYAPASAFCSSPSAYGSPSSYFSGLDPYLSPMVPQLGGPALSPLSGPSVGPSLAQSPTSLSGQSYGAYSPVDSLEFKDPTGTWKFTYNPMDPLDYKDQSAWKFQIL
SPIB, sequence (Q01892 whole entry): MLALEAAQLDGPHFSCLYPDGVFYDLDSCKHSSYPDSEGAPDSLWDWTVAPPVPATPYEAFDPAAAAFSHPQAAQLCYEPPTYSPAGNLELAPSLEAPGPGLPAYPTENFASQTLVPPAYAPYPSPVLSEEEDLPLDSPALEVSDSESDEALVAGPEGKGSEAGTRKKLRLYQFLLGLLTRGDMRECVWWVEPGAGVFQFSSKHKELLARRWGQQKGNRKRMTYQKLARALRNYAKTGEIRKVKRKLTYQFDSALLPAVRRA
ETV1, sequence (P50549 whole entry): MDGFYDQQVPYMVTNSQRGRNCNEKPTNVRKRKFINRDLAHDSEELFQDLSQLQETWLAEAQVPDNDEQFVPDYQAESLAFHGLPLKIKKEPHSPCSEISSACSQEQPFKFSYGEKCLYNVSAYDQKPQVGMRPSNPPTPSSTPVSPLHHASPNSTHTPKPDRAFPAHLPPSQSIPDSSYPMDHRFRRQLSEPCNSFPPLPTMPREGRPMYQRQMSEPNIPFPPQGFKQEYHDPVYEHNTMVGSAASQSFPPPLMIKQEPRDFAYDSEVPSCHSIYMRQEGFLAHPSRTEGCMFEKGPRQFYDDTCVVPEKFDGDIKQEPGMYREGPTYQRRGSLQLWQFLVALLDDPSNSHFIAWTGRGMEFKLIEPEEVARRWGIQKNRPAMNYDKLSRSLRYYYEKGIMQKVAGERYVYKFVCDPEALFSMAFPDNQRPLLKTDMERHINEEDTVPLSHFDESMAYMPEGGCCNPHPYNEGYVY
ELF1, sequence (P32519 whole entry): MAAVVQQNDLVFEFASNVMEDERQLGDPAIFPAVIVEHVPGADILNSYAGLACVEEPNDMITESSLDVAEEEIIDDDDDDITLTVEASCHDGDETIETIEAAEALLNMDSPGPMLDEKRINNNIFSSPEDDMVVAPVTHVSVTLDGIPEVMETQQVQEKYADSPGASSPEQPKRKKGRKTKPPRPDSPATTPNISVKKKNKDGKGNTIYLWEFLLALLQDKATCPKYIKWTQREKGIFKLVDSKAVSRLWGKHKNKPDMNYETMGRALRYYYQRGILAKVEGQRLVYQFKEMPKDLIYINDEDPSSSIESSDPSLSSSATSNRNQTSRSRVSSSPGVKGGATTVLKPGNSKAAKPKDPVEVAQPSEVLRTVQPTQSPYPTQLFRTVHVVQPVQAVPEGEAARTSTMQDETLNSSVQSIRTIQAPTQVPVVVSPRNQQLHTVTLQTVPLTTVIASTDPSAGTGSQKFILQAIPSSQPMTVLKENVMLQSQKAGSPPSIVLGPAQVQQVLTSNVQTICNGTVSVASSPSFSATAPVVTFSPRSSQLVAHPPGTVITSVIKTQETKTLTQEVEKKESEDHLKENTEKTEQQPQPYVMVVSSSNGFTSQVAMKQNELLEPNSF
ELF4, sequence (Q99607 whole entry): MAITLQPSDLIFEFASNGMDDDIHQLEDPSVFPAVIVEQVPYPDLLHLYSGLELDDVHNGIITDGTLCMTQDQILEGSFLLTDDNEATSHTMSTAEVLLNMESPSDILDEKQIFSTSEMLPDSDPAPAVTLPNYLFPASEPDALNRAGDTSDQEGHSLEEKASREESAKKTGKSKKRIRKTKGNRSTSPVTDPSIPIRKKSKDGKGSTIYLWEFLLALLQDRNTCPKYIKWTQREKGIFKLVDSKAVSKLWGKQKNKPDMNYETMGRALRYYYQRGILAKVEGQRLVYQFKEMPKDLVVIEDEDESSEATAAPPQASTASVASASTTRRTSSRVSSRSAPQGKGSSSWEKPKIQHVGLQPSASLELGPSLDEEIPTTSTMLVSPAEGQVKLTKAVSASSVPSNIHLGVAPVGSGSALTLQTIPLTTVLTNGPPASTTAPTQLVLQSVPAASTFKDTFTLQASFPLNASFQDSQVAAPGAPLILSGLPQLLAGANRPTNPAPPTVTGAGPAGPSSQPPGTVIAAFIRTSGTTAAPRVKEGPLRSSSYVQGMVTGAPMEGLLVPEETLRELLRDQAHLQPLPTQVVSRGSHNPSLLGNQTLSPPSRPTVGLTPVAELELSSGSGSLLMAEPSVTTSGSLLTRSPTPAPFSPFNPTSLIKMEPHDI

Consider CCTGGT, for which the binding signal with FLI1 is 1.28 fold enrichment (6-mer frequency, TF over GST control); in the experiment with ELK1, 1.34 fold enrichment (6-mer frequency, TF over GST control); with GABPA it was 1.4 fold enrichment (6-mer frequency, TF over GST control); in the experiment with ERG it was 1.29 fold enrichment (6-mer frequency, TF over GST control); with ELF1 it was 1.44 fold enrichment (6-mer frequency, TF over GST control); in the experiment with EHF it was 1.47 fold enrichment (6-mer frequency, TF over GST control). The binding signal is 1.4 fold enrichment (6-mer frequency, TF over GST control) with SPI1; 1.52 fold enrichment (6-mer frequency, TF over GST control) with SPIB; 1.33 fold enrichment (6-mer frequency, TF over GST control) with ELK3; 1.25 fold enrichment (6-mer frequency, TF over GST control) in the experiment with FEV; 1.42 fold enrichment (6-mer frequency, TF over GST control) in the experiment with ETV5; 1.08 fold enrichment (6-mer frequency, TF over GST control) with HSF1. The binding signal with SPIC was 1.34 fold enrichment (6-mer frequency, TF over GST control); with ELF4, 1.35 fold enrichment (6-mer frequency, TF over GST control); with ELK4, 1.2 fold enrichment (6-mer frequency, TF over GST control); with ETV2, 1.56 fold enrichment (6-mer frequency, TF over GST control); with ELF3, 1.13 fold enrichment (6-mer frequency, TF over GST control); with CRX, 1.1 fold enrichment (6-mer frequency, TF over GST control). The binding signal in the experiment with ETV1 is 1.54 fold enrichment (6-mer frequency, TF over GST control).
